Test results from PubChem BioAssay AID624300 (Southern Research Specialized Biocontainment Screening …, 2012).
The campaign covered roughly 2,400 compounds. About 360 (15%) were called active.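 How the source made its calls: active means viability falls under 70% at one or more tested concentrations, taken as toxicity; inactive means viability stays over 70% at every dose.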 The list is a sample of the results. Measured potencies and affinities stand elsewhere.

Assay: viability loss in HeLa cells – cytotoxicity control for MgcRacGAP inhibitor project, dose response (AID 624300)
Conditions: CellTiter-Glo luminescence, 24 h; series mostly up to 100 µM

SMILES	outcome
CCN(CC)c1ccc(N=Cc2c(C)[nH]c3ccccc23)cc1	inactive
COCCNCC(=O)Nc1ccc(C)c(S(=O)(=O)N2CCCCC2)c1	inactive
COc1cc(/C=N/NC(=O)c2ccoc2C)ccc1O	inactive
CCN(CC)c1ccc(/C=N\NC(N)=O)cc1	inactive
COc1cc(OC)c(Cl)cc1N	inactive
CCc1cc(/C(Cc2ccccn2)=N\O)c(O)cc1O	inactive
CCc1cc(/C(Cc2csc(C)n2)=N/O)c(O)cc1O	inactive
COc1ccc(C)cc1NCc1cccc(OC)c1OC	inactive
Cn1cccc1/C=N/N1CCN(c2ccccn2)CC1	inactive
Cc1ccc(C(C)C)c(OCCCCN2CCNCC2)c1	inactive
Cc1ccc(C(C)(C)C)cc1S(=O)(=O)N1CCC(C(=O)N2CCN(c3ccc(O)cc3)CC2)CC1	inactive
N#C/C(=C/c1ccc(N2CCCCCC2)o1)c1ccc(Cl)cc1	inactive
Cc1ccc(/C(C#N)=C\c2ccc(N3CCOCC3)o2)cc1	inactive
Nc1sc(-c2ccccc2)c(Cc2ccccc2)c1C(=O)O	inactive
COc1ccc2c(c1)c(C(=O)N/N=C/c1ccc(O)c(O)c1)c(C)n2C	inactive
CCN1CCN(CC(O)COC(c2ccccc2)c2ccccc2C)CC1 (configuration not stated)	inactive
COc1cccc(OCC(O)CN2CCN(C)CC2)c1 (configuration not stated)	inactive
O=[N+]([O-])c1cccc(CN2CCN(Cc3ccco3)CC2)c1	inactive
O=[N+]([O-])c1ccc(Sc2cccc3cccnc23)c([N+](=O)[O-])c1	inactive
CCc1cc(-c2[nH]ncc2-c2nc3ccccc3n2C)c(O)cc1O	inactive
CCOc1cc(/C=N/Nc2nc(=O)[nH]nc2C)ccc1O	inactive
COc1cc(/C=N/Nc2ccc(C(F)(F)F)cn2)ccc1O	inactive
COc1ccc(CN2CCN(C(=O)CC(C)C)CC2)cc1OC	inactive
Cc1nnc2ccc(Oc3ccc(-c4ccccc4)cc3)nn12	inactive

SMILES	outcome
Nc1cc2c(cc1N)-c1ccccc1C2	inactive
CC(=O)c1ccc2c(c1)Nc1ccccc1S2	inactive
CCOC(=O)Nc1ccc2c(c1)Nc1ccccc1S2	inactive
O=C(Sc1n[nH]c(=O)[nH]c1=O)c1ccccc1	inactive
CCN(CC)c1ccc(/C=N/N2CCN(Cc3ccccc3)CC2)cc1	inactive
O=C(Nc1ccc(N2CCCCCC2)cc1)c1ccc[nH]1	inactive
CC(C)(C)N1C(=O)c2ccc(C(=O)Nc3ccc(O)cc3)cc2C1=O	inactive
Oc1ccc(/C=C/c2ccc3ccccc3n2)cc1	inactive
O=C(O)c1ccc2nc(-c3ccco3)c(-c3ccco3)nc2c1	inactive
CCOc1cc(/C=C2\SC(N)=NC2=O)ccc1O	inactive
COc1cc(/C=C2\SC(N3CCC(C)CC3)=NC2=O)ccc1O	inactive
CCOC(=O)C1CCCN(C2=NC(=O)/C(=C/c3ccc(O)c(OC)c3)S2)C1 (configuration not stated)	inactive
COc1cc(/C=C2\SC(=S)N(NC(=O)c3ccncc3)C2=O)ccc1O	inactive
COc1cc(C=C2NC(=O)NC2=O)ccc1O	inactive
COc1cc(/C=C2\SC(=Nc3c(C)n(C)n(-c4ccccc4)c3=O)NC2=O)ccc1O	inactive
COc1cc(/C=C2/SC(=S)N(c3c(C)n(C)n(-c4ccccc4)c3=O)C2=O)ccc1O	inactive
O=C1/C(=C\c2ccc(O)c(O)c2)N=C2CCCCCN12	inactive
COc1cc(/C=N/NC(=O)c2cccc(N3CCCC3=O)c2)ccc1O	inactive
COc1ccc2cc(C(=O)Nc3ccc(O)cc3)sc(=O)c2c1OC	inactive
CC(C)(C)NC(=S)Nc1ccc(Nc2ccccc2)cc1	inactive
Oc1ccc(Cl)cc1C=Nc1ccc2c3c(cccc13)CC2	inactive
CC(=O)N1CCN(c2ccc(NCc3ccc4c(c3)OCO4)cc2)CC1	inactive
O=C(Nc1ccc(O)cc1)c1ccc2c(c1)C(=O)N(Cc1ccccc1)C2=O	inactive
Nc1c(/C=C2/C=CC(=O)C(O)=C2)c(=O)nc2sc(CC(=O)N3CCOCC3)nn12	inactive

SMILES	outcome
Cc1ccc(-c2csc3n[nH]c(=S)n23)cc1	inactive
COc1cc(/C=C/C(=O)OCC(=O)Nc2cc(S(=O)(=O)N3CCCCC3)ccc2C)ccc1O	inactive
COc1cc(/C=C2\SC(=S)N(NC(=O)c3cccc(O)c3)C2=O)ccc1O	inactive
COc1cc(/C=C2\SC(=S)N(NC(=O)c3ccc(O)cc3)C2=O)ccc1O	inactive
COc1cc(C=C2CN(C)C(=O)C2=O)ccc1O	inactive
COc1cc(/C=C2\SC(c3ccc(C)cc3)=NC2=O)cc(OC)c1O	inactive
COc1cc(/C=C2\SC(N)=NC2=O)cc(Cl)c1O	inactive
COc1cc(/C=c2\sc3n(c2=O)CCCN=3)ccc1O	inactive
CNc1nc2c3ccccc3n(C(C)=O)c2s1	inactive
COc1ccc(C2NC(=O)C(C#N)=C(S)N2c2ccccc2)cc1OC (configuration not stated)	inactive
CCOCCCNc1nc(=S)[nH]c2cc(OC)c(OC)cc12	inactive
COc1ccc(CN(C)CCc2ccccn2)c(OC)c1OC	inactive
CN(C)c1ncnc2c1NC1=C(S2)C(=NCCCC(=O)O)CC(C)(C)C1	inactive
O=C(N/N=C/c1ccc(O)cc1)c1csc2ccccc12	inactive
COc1cc(/C=N/NC(=O)CCc2n[nH]c(=O)[nH]c2=O)ccc1O	inactive
Clc1cc(Br)ccc1OCCOCCN1CCCC1	inactive
CN1CCN(CCOCCOc2ccc(Br)cc2Cl)CC1	inactive
CCCCn1c(=S)[nH]c2c(=O)n(C)c(=O)n(C)c21	inactive
O=[N+]([O-])/C(C=Nc1ccccc1O)=C\Nc1ccccc1O	inactive
CN(Cc1ccccc1)C(=O)C1CCCN(Cc2ccc(Cl)cc2)C1 (configuration not stated)	inactive
COc1cc(/C=N/NC(=O)c2ccccc2NS(=O)(=O)c2cccs2)ccc1O	inactive
COC(=O)C1=C(C)N(Cc2ccco2)C(=O)C1	inactive
CCOc1cc(/C=C2\C(=O)N(Cc3ccco3)C(C)=C2C(=O)OC)ccc1O	inactive
Oc1ccc(Br)cc1C=Nc1ccc2c3c(cccc13)CC2	inactive

SMILES	outcome
C#CCOCCOCCOCCNc1nc(N2CCN(C(=O)C([C@@H](C)O)n3cc([C@@H](N)CCCCN)nn3)CC2)nc(N2CCN(C(=O)[C@H](CCCN=C(N)N)n3cc(C(N)[C@@H](C)CC)nn3)CC2)n1 (some centres not stated)	inactive
CCC(CC)N1CCN(C(=O)c2cccc(Cl)c2)CC1	inactive
COc1cc(/C(C)=N/N2CCN(c3ccccc3OC)CC2)ccc1O	inactive
CN(C)C(=S)N=c1ssc(=S)n1Cc1cccnc1	inactive
COc1cc(/C=N/n2c(-c3cc(C)[nH]n3)n[nH]c2=S)cc(OC)c1OC	inactive
O=c1oc(-c2ccc(O)c(O)c2)cc2cccc(O)c12	inactive
COc1c(-c2ccc(O)c(O)c2)oc2cc(O)cc(O)c2c1=O	inactive
CCOC(=O)c1[nH]c2ccccc2c1NC(=S)Nc1cc(C)ccc1C	inactive
O=C(CN1CCN(c2ccc(O)cc2)CC1)Nc1ccccc1C(=O)NCCc1ccccc1	inactive
S=c1[nH]nc(-c2ccco2)n1/N=C/c1ccc(Cl)cc1	inactive
COc1cc2c(cc1OC)C1(CCCC1)C(N)=C2C#N	inactive
Oc1cc(O)cc(-c2cc3ccc(O)cc3o2)c1	inactive
COc1ccc(NC2CCCN(C(=O)C3=NNC(=O)CC3)C2)cc1 (configuration not stated)	inactive
N#Cc1ccccc1OCCCN1CCC(Cc2ccccc2)CC1	inactive
Cc1nnc(N=c2ssnc2Cl)o1	inactive
COc1cc(C(C)=NNC(=O)c2ccncc2)ccc1O	inactive
CCCn1c(=O)c2ccccc2n2c(SCCNCCO)nnc12	inactive
Cc1ccc(NCc2ccccc2O)cc1C	inactive
O=C1OCC/C1=C\c1ccc(O)cc1	inactive
COc1cc(/C=N/NC(=O)/C(=C/c2ccccc2)CCO)ccc1O	inactive
CCN(CC)CCOC(=O)c1ccc(N/C=C(/C#N)c2nc(-c3ccc4c(c3)OCO4)cs2)cc1	inactive
COc1ccc(-c2cc(C(=O)Nc3ccc(O)cc3)c3ccccc3n2)cc1OC	inactive
Cc1cc(NC(=O)c2sc3ccccc3c2O)no1	inactive
COc1cccc(C(=O)N2CCN(C3CCN(Cc4ccccc4)CC3)CC2)c1OC	inactive

SMILES	outcome
CCN(CC)c1ccc(NC(=O)CN2CCN(c3ccccn3)CC2)cc1	inactive
O=C(/C(=C/c1cccnc1)n1ccnc1)c1ccc(Cl)cc1Cl	inactive
CCOc1cc(/C=N/NC(=O)C(OC)c2ccccc2)ccc1O (configuration not stated)	inactive
COc1cc(/C=N\NC(=O)C2CC3C=CC2C3)ccc1O (configuration not stated)	inactive
COc1cc(/C=N/NC(=S)NCCN2CCOCC2)ccc1O	inactive
COc1cc(/C=N/NC(=O)CC(=O)NC2CCCCC2)ccc1O	inactive
CCOc1cc(C=NNC(=O)CCCC(=O)NN=Cc2ccc(O)c(OCC)c2)ccc1O	inactive
CCOc1cc(/C=N/NC(=O)C2CCCC2)ccc1O	inactive
O=C(N/N=C/c1ccc(O)cc1)NC12CC3CC(CC(C3)C1)C2	inactive
CCOc1cc(/C=N/NC(=O)c2cc(C3CC3)[nH]n2)ccc1O	inactive
CSc1nc(O)c(/C=C2\C=Nc3ccccc32)[nH]1	inactive
COc1ccc(NC2CCCN(C(=O)c3ccc(C)c(N4CCNC4=O)c3)C2)cc1 (configuration not stated)	inactive
CCOCCCNCC(=O)NCC1CCCCC1	inactive
COc1cc(NC(=O)COC(=O)/C=C/c2ccc(O)c(OC)c2)cc(OC)c1	inactive
Nc1ccc(N2CCN(c3ccccc3)CC2)c(F)c1	inactive
O=C1CSC(=S)N1Nc1ccccc1	inactive
Nc1ccc(N=Nc2ccc(O)cc2)c(N)n1	inactive
Cc1ccc(N2C(S)=C(C#N)C(=O)NC23CCCCC3)cc1	inactive
Cc1cccc(-n2c(=O)c3ccccc3n3c(=S)[nH]nc23)c1C	inactive
OCCN1CCN(CC(O)COC(c2ccc(F)cc2)c2ccc(F)cc2)CC1 (configuration not stated)	inactive
COc1ccc(OCC(O)CN2CCCC2)cc1 (configuration not stated)	inactive
